From PubChem BioAssay (NCATS) come the findings set out here.

Inconclusive results are not listed. Activity calls are given as the source filed them. Calls come from the whole dose curve; as a rule, active = well fitted inhibition curve with a large enough effect; inconclusive = small, poorly fitted or top-dose-only effect; inactive = flat fitted curve, though single readings scatter.

The first experiment concerns CRL-7250. The experiment in a line: qHTS assay to identify novel small-molecules to repurpose for Merkel cell carcinoma treatment (AID 1296009). Note: nearly all actives have a fitted effect of over 60% in size. The settings on record: MCC and control cell lines, CellTiter-Glo viability, 72 h; at 44.8 µM (top of the series) unless noted. The essentials:
(§1)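 Cells were incubated with compound for 72 hr at 37 degree celsius before CellTiter-Glo addition. Luminescence was normalized with no-cell wells as full cytotoxicity and DMSO as baseline.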
With `CC(C)(N)Cc1ccccc1Cl`, the outcome was inactive. Still for that read-out and setting: next, `CC(C)N(CCC(C(N)=O)(c1ccccc1)c1ccccn1)C(C)C` (configuration not stated): “inactive”; `C=CCC1(C(C)CC)C(=O)NC(=O)NC1=O` (configuration not stated): “inactive”; `COc1cccc([C@@]2(O)CCCC[C@@H]2CN(C)C)c1`: “inactive”. As for `C[N+]1(CCF)[C@@H]2CC[C@H]1CC(OC(=O)C(O)(c1ccccc1)c1ccccc1)C2` (some centres not stated), the outcome was inactive.

Consider `CCCCCCCCCC(=O)O[C@H]1CC[C@H]2[C@@H]3CCC4=CC(=O)CC[C@@H]4[C@H]3CC[C@]12C`, for which the compound was called inactive. The same measure, in the same setting: next, `O=C(O)CCCc1ccc(N(CCCl)CCCl)cc1`: “inactive”; `CC(=O)C1CCOC1=O` (configuration not stated): “inactive”.

Take `O=C(O)c1ccc(=O)[nH]c1`: the call was inactive. Still for that read-out and setting: for `CCOC(=O)CC(SP(=S)(OC)OC)C(=O)OCC` (configuration not stated) the value was “inactive”; for `CC(C)(C)NCC(O)c1cc(Cl)c(N)c(C(F)(F)F)c1` (configuration not stated), “inactive”; for `NNc1ccccc1`, “inactive”. Take `CC(NC(C)(C)C)C(=O)c1cccc(Cl)c1` (configuration not stated): the result was inactive.

Take `COc1ccc2c3c1O[C@H]1[C@H](O)CC[C@H]4[C@@H](C2)N(C)CC[C@@]341`: the outcome is “inactive [at 92 µM]”. Still for that read-out and setting: next, `C[C@]12CC[C@@H]3c4ccc(OC(=O)N(CCCl)CCCl)cc4CC[C@H]3[C@@H]1CC[C@@H]2OP(=O)(O)O`: “inactive”; `O=c1[nH]c2ccccc2n1C1CCNCC1`: “inactive”; `NC(=O)c1cc([N+](=O)[O-])cc([N+](=O)[O-])c1`: “inactive”.

On to `CCc1cc2c(s1)-n1c(C)nnc1CN=C2c1ccccc1Cl`, for which the outcome was inactive. For `CN1CC[C@]23c4c5ccc(O)c4O[C@H]2[C@@H](O)CC[C@H]3[C@H]1C5`, the outcome is “inactive [at 92 µM]”. With `C=CCN1C[C@H](C)N([C@H](c2ccc(C(=O)N(CC)CC)cc2)c2cccc(OC)c2)C[C@H]1C`, the compound was called inactive. Regarding `COC(=O)[C@@H](N)CCCN/C(N)=N/[N+](=O)[O-]`, the compound was called inactive. Regarding `CC(=O)OCC1=C(C(=O)O)N2C(=O)[C@@H](N)[C@H]2SC1`, the result was inactive. Consider `C[C@]12CC[C@H]3[C@@H](CCC4=CC(=O)CC[C@@H]43)[C@@H]1CC[C@@H]2OC(=O)CCC1CCCCC1`, for which the call was inactive.

A further experiment concerns HACAT. The experiment is described as above. The note with it: MCC and control cell lines, CellTiter-Glo viability, 72 h; at 44.8 µM (top of the series) unless noted. The essentials: as §1
Turning to `O=C1c2ccccc2C(=O)C1C(=O)C(c1ccccc1)c1ccccc1`, the call was inactive. On the same count and under the same terms, for `COc1cc(OC)c(OC)cc1C=O` the value was “inactive”; for `CC(C)(N)Cc1ccccc1Cl`, “inactive”; for `CC(C)c1cccc(C(C)C)c1O`, “inactive”.

For the compound `CC(C)N(CCC(C(N)=O)(c1ccccc1)c1ccccn1)C(C)C` (configuration not stated), the compound was called inactive.

For `C[N+]1(CCF)[C@@H]2CC[C@H]1CC(OC(=O)C(O)(c1ccccc1)c1ccccc1)C2` (some centres not stated), the call was inactive. Still for that read-out and setting: for `O=C(O)CCCc1ccc(N(CCCl)CCCl)cc1` the value was “inactive”; for `O=c1oc2ccccc2c(O)c1Cc1c(O)c2ccccc2oc1=O`, “inactive”. The same measure, in the same setting: next, `CC(=O)C1CCOC1=O` (configuration not stated): “inactive”. Consider `O=C(O)c1ccc(=O)[nH]c1`, for which the result was inactive. Same read-out and setting: for `C[C@]12CC[C@H]3[C@@H](CCC4=CC(=O)CC[C@@H]43)[C@@H]1CC[C@@H]2OC(=O)CCc1ccco1` the value was “inactive”; for `Clc1ccccc1N1CCNCC1`, “inactive”. On the same count and under the same terms, next, `CN1CC[C@]23c4c5ccc(O)c4O[C@H]2[C@@H](O)C=C[C@H]3[C@H]1C5`: “inactive [at 92 µM]”; `Nc1ccccc1`: “inactive”; `O=C1OC(c2ccc(O)c(S(=O)(=O)O)c2)(c2ccc(O)c(S(=O)(=O)O)c2)c2c(Br)c(Br)c(Br)c(Br)c21`: “inactive”. On the same count and under the same terms, for `CC(NC(C)(C)C)C(=O)c1cccc(Cl)c1` (configuration not stated) the value was “inactive”; for `COc1ccc2c3c1O[C@H]1[C@H](O)CC[C@H]4[C@@H](C2)N(C)CC[C@@]341`, “inactive [at 92 µM]”; for `C#CC(O)(C=CCl)CC` (configuration not stated), “inactive”. With `C[C@]12CC[C@@H]3c4ccc(OC(=O)N(CCCl)CCCl)cc4CC[C@H]3[C@@H]1CC[C@@H]2OP(=O)(O)O`, the call was inactive. Still for that read-out and setting: for `Oc1ccc(Cl)cc1` the value was “inactive”. Same read-out and setting: for `O=C1c2ccccc2C(=O)c2ccccc21` the value was “inactive [at 17.4 µM]”; for `CN1CC[C@]23c4c5ccc(O)c4O[C@H]2[C@@H](O)CC[C@H]3[C@H]1C5`, “inactive [at 92 µM]”. With `CN1C(=O)CCS(=O)(=O)C1c1ccc(Cl)cc1` (configuration not stated), the compound was called inactive. In the case of `ClCCN1CCCC1`, the compound was classed as inactive.
